The values that follow come from the supplement of paper PMC10849652.

About 7,900 targets were measured; listed, in parts, are those with a hit and a random draw of the rest. About 0.6% of all pairs of compound and target were hits. Values without a mark were called inactive.

Chain of UniProt P55084 (P55084 whole entry, looked up): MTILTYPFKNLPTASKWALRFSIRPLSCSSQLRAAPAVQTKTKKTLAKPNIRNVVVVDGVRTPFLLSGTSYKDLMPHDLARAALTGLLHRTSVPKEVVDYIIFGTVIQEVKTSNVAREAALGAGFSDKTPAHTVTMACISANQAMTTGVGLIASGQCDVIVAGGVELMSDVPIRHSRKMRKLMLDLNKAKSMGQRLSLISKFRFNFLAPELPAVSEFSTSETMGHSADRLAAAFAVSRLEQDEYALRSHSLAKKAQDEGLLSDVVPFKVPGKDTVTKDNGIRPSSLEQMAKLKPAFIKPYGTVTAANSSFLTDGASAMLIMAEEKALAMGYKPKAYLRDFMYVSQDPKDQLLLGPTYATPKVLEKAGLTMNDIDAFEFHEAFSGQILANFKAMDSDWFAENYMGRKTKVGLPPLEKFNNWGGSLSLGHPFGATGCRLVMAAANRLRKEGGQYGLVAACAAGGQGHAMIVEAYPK
Chain of UniProt Q8IWJ2 (Q8IWJ2 whole entry, looked up): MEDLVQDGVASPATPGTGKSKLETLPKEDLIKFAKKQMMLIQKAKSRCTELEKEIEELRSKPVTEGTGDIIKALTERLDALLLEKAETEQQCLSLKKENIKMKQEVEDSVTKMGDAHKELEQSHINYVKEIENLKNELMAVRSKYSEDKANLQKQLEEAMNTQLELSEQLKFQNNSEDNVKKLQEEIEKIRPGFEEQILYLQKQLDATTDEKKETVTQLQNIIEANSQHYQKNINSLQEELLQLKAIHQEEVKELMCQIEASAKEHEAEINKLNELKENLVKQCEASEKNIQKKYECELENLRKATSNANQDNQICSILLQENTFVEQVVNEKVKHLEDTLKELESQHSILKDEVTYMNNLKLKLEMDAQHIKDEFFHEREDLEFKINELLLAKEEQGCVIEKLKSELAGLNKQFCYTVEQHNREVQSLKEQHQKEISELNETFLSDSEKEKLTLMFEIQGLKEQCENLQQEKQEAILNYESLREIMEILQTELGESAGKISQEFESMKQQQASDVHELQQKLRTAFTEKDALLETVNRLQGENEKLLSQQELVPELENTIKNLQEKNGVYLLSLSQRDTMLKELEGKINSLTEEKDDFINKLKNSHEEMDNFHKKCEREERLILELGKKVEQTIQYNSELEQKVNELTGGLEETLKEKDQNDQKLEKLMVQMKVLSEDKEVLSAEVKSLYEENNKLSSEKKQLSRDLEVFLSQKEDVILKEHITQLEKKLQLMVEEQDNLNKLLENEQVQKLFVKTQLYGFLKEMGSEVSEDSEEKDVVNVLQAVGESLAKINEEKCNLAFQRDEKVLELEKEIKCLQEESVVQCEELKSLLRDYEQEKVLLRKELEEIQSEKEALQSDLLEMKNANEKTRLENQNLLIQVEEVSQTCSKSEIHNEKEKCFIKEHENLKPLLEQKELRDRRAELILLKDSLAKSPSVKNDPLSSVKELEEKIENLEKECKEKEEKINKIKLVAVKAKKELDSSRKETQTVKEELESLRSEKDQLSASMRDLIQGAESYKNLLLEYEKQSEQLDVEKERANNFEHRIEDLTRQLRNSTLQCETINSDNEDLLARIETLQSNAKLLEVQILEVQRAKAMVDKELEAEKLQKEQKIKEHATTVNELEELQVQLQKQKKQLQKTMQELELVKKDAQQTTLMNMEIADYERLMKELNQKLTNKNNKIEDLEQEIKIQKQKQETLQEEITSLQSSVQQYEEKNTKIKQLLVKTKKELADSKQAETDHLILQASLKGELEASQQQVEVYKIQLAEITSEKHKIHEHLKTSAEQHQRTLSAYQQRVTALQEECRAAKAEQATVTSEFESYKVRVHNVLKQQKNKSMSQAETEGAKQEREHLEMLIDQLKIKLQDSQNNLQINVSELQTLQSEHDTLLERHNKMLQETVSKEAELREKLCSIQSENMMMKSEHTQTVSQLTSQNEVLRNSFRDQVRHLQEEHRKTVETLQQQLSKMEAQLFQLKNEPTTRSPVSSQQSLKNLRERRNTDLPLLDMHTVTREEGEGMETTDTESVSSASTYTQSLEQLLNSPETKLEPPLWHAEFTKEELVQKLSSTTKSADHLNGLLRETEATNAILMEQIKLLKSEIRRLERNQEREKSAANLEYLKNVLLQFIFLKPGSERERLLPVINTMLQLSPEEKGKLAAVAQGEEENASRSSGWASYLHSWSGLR
Chain of UniProt Q9UKN8 (Q9UKN8 whole entry, looked up): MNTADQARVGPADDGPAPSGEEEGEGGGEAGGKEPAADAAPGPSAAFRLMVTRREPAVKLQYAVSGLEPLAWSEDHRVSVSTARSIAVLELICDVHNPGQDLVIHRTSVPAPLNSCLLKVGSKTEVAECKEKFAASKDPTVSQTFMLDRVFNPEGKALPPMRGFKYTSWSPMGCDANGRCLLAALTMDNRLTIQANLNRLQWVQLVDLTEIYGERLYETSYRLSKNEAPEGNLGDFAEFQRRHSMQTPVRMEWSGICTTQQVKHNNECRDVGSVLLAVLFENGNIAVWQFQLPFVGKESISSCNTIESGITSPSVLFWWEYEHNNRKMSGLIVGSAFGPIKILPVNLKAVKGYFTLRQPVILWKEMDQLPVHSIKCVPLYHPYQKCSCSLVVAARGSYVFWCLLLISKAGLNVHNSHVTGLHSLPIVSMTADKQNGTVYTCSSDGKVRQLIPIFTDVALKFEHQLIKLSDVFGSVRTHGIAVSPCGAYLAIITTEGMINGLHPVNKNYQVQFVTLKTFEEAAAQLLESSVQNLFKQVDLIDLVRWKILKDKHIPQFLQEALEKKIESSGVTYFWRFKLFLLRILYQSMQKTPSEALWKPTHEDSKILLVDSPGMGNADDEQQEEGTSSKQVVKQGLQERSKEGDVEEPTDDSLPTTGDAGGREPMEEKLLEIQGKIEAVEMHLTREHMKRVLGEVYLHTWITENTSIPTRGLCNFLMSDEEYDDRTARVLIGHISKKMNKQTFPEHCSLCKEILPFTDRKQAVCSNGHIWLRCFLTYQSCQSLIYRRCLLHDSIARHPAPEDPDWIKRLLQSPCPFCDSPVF
Chain of UniProt O00291 (O00291 whole entry, looked up): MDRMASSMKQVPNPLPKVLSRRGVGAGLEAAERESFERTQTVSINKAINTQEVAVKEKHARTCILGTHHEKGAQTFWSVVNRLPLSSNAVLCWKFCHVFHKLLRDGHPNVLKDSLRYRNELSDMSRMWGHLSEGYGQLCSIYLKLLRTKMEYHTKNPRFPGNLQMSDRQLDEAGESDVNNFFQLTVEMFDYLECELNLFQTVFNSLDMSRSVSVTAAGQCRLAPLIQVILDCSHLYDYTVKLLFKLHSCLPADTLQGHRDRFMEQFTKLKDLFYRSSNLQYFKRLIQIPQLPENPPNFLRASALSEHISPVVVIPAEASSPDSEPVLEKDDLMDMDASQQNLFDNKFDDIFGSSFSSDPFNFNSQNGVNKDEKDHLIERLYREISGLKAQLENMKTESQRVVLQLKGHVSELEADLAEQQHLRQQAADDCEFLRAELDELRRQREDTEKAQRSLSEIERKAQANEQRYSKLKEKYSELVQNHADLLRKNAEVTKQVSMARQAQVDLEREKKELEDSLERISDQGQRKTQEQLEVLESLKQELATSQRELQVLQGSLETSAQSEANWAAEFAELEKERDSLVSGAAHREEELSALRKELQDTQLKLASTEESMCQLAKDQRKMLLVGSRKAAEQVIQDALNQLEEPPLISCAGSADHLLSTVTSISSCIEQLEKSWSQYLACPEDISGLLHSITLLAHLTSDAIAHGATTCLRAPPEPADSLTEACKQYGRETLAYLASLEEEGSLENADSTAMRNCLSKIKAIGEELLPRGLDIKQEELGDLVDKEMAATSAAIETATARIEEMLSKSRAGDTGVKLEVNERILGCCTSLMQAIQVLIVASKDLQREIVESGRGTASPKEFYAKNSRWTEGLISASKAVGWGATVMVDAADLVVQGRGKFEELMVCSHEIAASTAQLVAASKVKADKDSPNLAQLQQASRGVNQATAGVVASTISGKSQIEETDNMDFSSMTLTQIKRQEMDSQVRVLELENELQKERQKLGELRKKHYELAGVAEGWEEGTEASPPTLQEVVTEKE
Chain of UniProt P13807 (P13807 whole entry, looked up): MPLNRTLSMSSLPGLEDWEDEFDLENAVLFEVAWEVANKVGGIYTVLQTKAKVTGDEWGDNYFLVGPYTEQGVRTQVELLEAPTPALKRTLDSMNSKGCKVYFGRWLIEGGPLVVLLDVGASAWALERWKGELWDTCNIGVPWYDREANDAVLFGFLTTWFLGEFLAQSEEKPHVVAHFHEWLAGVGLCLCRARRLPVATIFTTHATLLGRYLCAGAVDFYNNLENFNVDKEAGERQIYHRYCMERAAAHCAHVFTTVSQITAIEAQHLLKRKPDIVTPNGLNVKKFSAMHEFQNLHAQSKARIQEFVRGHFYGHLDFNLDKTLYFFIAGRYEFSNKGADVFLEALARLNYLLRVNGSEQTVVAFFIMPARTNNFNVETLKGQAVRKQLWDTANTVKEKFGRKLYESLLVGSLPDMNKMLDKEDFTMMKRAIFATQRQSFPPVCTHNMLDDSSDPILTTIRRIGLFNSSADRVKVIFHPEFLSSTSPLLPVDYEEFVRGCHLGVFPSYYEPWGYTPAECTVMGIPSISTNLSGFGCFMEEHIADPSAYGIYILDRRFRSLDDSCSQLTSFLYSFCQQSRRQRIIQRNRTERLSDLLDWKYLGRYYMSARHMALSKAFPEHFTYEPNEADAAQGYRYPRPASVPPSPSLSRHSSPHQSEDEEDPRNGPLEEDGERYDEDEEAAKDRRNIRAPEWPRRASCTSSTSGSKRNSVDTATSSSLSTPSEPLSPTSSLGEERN
Chain of UniProt O76003 (O76003 whole entry, looked up): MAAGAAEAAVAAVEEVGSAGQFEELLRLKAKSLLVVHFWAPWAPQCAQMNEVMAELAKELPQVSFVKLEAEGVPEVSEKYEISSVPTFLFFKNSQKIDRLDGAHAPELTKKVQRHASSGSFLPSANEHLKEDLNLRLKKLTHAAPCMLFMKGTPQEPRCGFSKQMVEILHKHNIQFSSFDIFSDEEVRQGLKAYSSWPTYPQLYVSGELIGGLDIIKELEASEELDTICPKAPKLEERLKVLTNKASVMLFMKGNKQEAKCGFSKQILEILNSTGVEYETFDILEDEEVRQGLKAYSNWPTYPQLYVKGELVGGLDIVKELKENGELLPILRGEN

Compound in the first experiment: Cc1ccc(NC(=O)c2ccc(CN3CC[C@H](N(C)C)C3)c(C(F)(F)F)c2)cc1Nc1nccc(-c2cncnc2)n1 [bafetinib]
In words: log2 fold change, soluble protein after heating vs DMSO (PISA); higher = thermal stabilisation; K562 cells, 10 uM, 30 min; active = over 0.2 and 3.5 SD of the protein, either way, in both replicates (recomputed). The method, boiled down:
(§1)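 K562 cells at 2×10^6 cells/mL were treated for 30 min with 10 μM compound, and aliquots were heated for 3 min over 48°C-58°C before pooling. Extraction used PBS with 0.5% NP-40 at 4°C, and soluble protein was the supernatant after 21,000xg for 90 min, measured by TMTpro 16plex LC-MS/MS with channel sums equalised. Thermal stability values, relative to control samples and from duplicates, are log2 fold changes.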
Regarding IGF2BP2 (UniProt Q9Y6M1), the log2 fold change is 0.121.

As for FARS2 (UniProt O95363), the log2 fold change is -0.058.

In the case of HECTD1 (UniProt Q9ULT8), the log2 fold change was 0.025.

As for HRAS (UniProt P01112), the log2 fold change is -0.033.

Regarding HMG20A (UniProt Q9NP66), the log2 fold change is -0.012.

Regarding GCC2 (UniProt Q8IWJ2), the log2 fold change is 0.033.

As to GAPVD1 isoform 6 (UniProt Q14C86), the log2 fold change is 0.023.

Consider GSTP1 (UniProt P09211), for which the log2 fold change is -0.061.

Take GYS1 (UniProt P13807): the log2 fold change was 0.107.

As for FBXO9 (UniProt Q9UK97), the log2 fold change is 0.067.

On to HOMER1 (UniProt Q86YM7), for which the log2 fold change is -0.016.

For GLYR1 (UniProt Q49A26), the log2 fold change was 0.109.

Turning to HIP1 (UniProt O00291), the log2 fold change was -0.079.

In the case of HDGFL2 (UniProt Q7Z4V5), the log2 fold change was -0.017.

Consider GTF2E2 (UniProt P29084), for which the log2 fold change is 0.031.

As to HIP1R (UniProt O75146), the log2 fold change was -0.021.

As for FDFT1 (UniProt P37268), the log2 fold change is 0.01.

For the target HNRNPK isoform 2 (UniProt P61978), the log2 fold change was -0.03.

On to GLRX3 (UniProt O76003), for which the log2 fold change is -0.04.

HRC (UniProt P23327): the log2 fold change is -0.098.

For the target GNL1 (UniProt P36915), the log2 fold change was -0.02.

As for GTF3C4 (UniProt Q9UKN8), the log2 fold change is -0.065.

On to FECH isoform 2 (UniProt P22830), for which the log2 fold change is 0.315.

Take GPD1 (UniProt P21695): the log2 fold change was -0.171.

GPKOW (UniProt Q92917): the log2 fold change was -0.025.

As to FBL (UniProt P22087), the log2 fold change was 0.29.

With GLUD2 (UniProt P49448), the log2 fold change is 0.234.

HP1BP3 (UniProt Q5SSJ5): the log2 fold change was 0.017.

As to HADHB (UniProt P55084), the log2 fold change was 0.251.

Consider HSPA8 (UniProt E9PK54), for which the log2 fold change is 0.096.

As for FERMT3 (UniProt Q86UX7), the log2 fold change is -0.022.

As to GDI1 (UniProt P31150), the log2 fold change was 0.002.

FOXK1 (UniProt P85037): the log2 fold change was 0.03.

Regarding FNTB (UniProt P49356), the log2 fold change was 0.028.

Compound in the next experiment: Cc1cccc(CC(=O)N2CCc3c2ccc(-c2cn(C)c4ncnc(N)c24)c3F)n1
Described as above. The method, boiled down: as §1
With IGF2BP2 (UniProt Q9Y6M1), the log2 fold change was 0.004.

Take FARS2 (UniProt O95363): the log2 fold change is 0.064.

As to HECTD1 (UniProt Q9ULT8), the log2 fold change is 0.029.

As to HRAS (UniProt P01112), the log2 fold change was 0.063.

As for HMG20A (UniProt Q9NP66), the log2 fold change was -0.05.

Regarding GCC2 (UniProt Q8IWJ2), the log2 fold change is -0.045.

In the case of GAPVD1 isoform 6 (UniProt Q14C86), the log2 fold change is 0.072.

On to GSTP1 (UniProt P09211), for which the log2 fold change is -0.021.

For GYS1 (UniProt P13807), the log2 fold change is 0.011.

In the case of FBXO9 (UniProt Q9UK97), the log2 fold change was 0.234.

Regarding HOMER1 (UniProt Q86YM7), the log2 fold change is -0.002.

Turning to GLYR1 (UniProt Q49A26), the log2 fold change was -0.015.

Consider HIP1 (UniProt O00291), for which the log2 fold change was -0.069.

HDGFL2 (UniProt Q7Z4V5): the log2 fold change was -0.013.

Take GTF2E2 (UniProt P29084): the log2 fold change is 0.03.

Take HIP1R (UniProt O75146): the log2 fold change is 0.043.

Turning to FDFT1 (UniProt P37268), the log2 fold change is 0.016.

Take HNRNPK isoform 2 (UniProt P61978): the log2 fold change was 0.007.

Take GLRX3 (UniProt O76003): the log2 fold change is 0.025.

For the target HRC (UniProt P23327), the log2 fold change was -0.147.

With GNL1 (UniProt P36915), the log2 fold change is 0.019.

Take GTF3C4 (UniProt Q9UKN8): the log2 fold change is 0.019.

For FECH isoform 2 (UniProt P22830), the log2 fold change was -0.125.

As for GPD1 (UniProt P21695), the log2 fold change is -0.123.

As for GPKOW (UniProt Q92917), the log2 fold change is 0.086.

In the case of FBL (UniProt P22087), the log2 fold change is -0.039.

For GLUD2 (UniProt P49448), the log2 fold change is 0.02.

As for HP1BP3 (UniProt Q5SSJ5), the log2 fold change was -0.082.

In the case of HADHB (UniProt P55084), the log2 fold change was 0.132.

Turning to HSPA8 (UniProt E9PK54), the log2 fold change is -0.069.

Take FERMT3 (UniProt Q86UX7): the log2 fold change was 0.029.

As to GDI1 (UniProt P31150), the log2 fold change is 0.024.

For the target FOXK1 (UniProt P85037), the log2 fold change was 0.052.

Consider FNTB (UniProt P49356), for which the log2 fold change is 0.015.

Compound in a further experiment: Cc1cn(-c2cc(NC(=O)c3ccc(C)c(Nc4nccc(-c5cccnc5)n4)c3)cc(C(F)(F)F)c2)cn1 [nilotinib]
Described as above. The method, boiled down:
as §1
On to IGF2BP2 (UniProt Q9Y6M1), for which the log2 fold change was -0.058.

With FARS2 (UniProt O95363), the log2 fold change is -0.126.

For HECTD1 (UniProt Q9ULT8), the log2 fold change was -0.111.

As for HRAS (UniProt P01112), the log2 fold change was 0.109.

On to HMG20A (UniProt Q9NP66), for which the log2 fold change was -0.046.

As for GCC2 (UniProt Q8IWJ2), the log2 fold change is -0.14.

GAPVD1 isoform 6 (UniProt Q14C86): the log2 fold change is -0.09.

For GSTP1 (UniProt P09211), the log2 fold change was -0.018.

As to GYS1 (UniProt P13807), the log2 fold change was 0.237.

As to FBXO9 (UniProt Q9UK97), the log2 fold change is 0.087.

HOMER1 (UniProt Q86YM7): the log2 fold change is -0.02.

GLYR1 (UniProt Q49A26): the log2 fold change is 0.082.

Turning to HIP1 (UniProt O00291), the log2 fold change was -0.038.

In the case of HDGFL2 (UniProt Q7Z4V5), the log2 fold change is -0.007.

Take GTF2E2 (UniProt P29084): the log2 fold change was -0.082.

In the case of HIP1R (UniProt O75146), the log2 fold change was -0.11.

As to FDFT1 (UniProt P37268), the log2 fold change was 0.12.

For HNRNPK isoform 2 (UniProt P61978), the log2 fold change was -0.084.

In the case of GLRX3 (UniProt O76003), the log2 fold change was -0.048.

Take HRC (UniProt P23327): the log2 fold change was 0.01.

As for GNL1 (UniProt P36915), the log2 fold change was -0.024.

For the target GTF3C4 (UniProt Q9UKN8), the log2 fold change is -0.034.

Turning to FECH isoform 2 (UniProt P22830), the log2 fold change is 0.189.

Turning to GPD1 (UniProt P21695), the log2 fold change is -0.104.

Take GPKOW (UniProt Q92917): the log2 fold change was -0.057.

As to FBL (UniProt P22087), the log2 fold change is 0.094.

With GLUD2 (UniProt P49448), the log2 fold change is 0.478 (active).

On to HP1BP3 (UniProt Q5SSJ5), for which the log2 fold change was 0.055.

HADHB (UniProt P55084): the log2 fold change is 0.074.

Take HSPA8 (UniProt E9PK54): the log2 fold change was -0.105.

Consider FERMT3 (UniProt Q86UX7), for which the log2 fold change was -0.036.

Take GDI1 (UniProt P31150): the log2 fold change was 0.001.

As to FOXK1 (UniProt P85037), the log2 fold change is 0.487.

For the target FNTB (UniProt P49356), the log2 fold change is 0.028.
